# Shown is part of a subset that was picked to be rich in the strongest signals.
# B1: rCnSL-proA (Clitocybe nebularis) (protein)
# chain: AAFFSLVVLLALLPFGIHASALPSTELTPRVNPNLPGPNDVFVGFRGTNNIVGAIYEKDGIKDTPLNNGADAEMGPGSYITDGLFTARIFASGSAGNNPGTTATVCKIYASGVQWRGAPKGYIPVAYFGNGPTAEQRRQTYLRTLGLPGTAIRFGNLNTNPGQGPTAPRQMVVPPGPLRSLLKASCFPAADTRLPQTLHYFEKRVDWNIITAADSQTWGH
# Key:
# Assay in all cases: glycan array binding signal (z-score within array); higher = stronger binding
# Conditions in all cases: glycan notation: IUPAC condensed, linker removed
# Fuc(a1-2)Gal(b1-3)GalNAc = target: Fuc(a1-2)Gal(b1-3)GalNAc
# Method in brief: (§1)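 From the Consortium for Functional Glycomics database, 3228 arrays were curated, keeping only those whose protein sequence was available. Binding is given as a within-array Z-score averaged across arrays sharing a protein sequence and across linkers. Negative Z-scores can be read as non-binding.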
# Fuc(a1-2)Gal(b1-3)GlcNAc = target: Fuc(a1-2)Gal(b1-3)GlcNAc
# Method in brief: as §1
# [1] = target: Fuc(a1-2)Gal(b1-3)[Fuc(a1-4)]GlcNAc(b1-2)Man(a1-3)[Fuc(a1-2)Gal(b1-3)[Fuc(a1-4)]GlcNAc(b1-2)Man(a1-3)]Man(b1-4)GlcNAc(b1-4)GlcNAc
# Method in brief: as §1
# [2] = target: Fuc(a1-2)Gal(b1-3)[Fuc(a1-4)]GlcNAc(b1-3)[Fuc(a1-3)[Gal(b1-4)]GlcNAc(b1-6)]Gal(b1-4)Glc
# Method in brief: as §1
# Fuc(a1-2)Gal(b1-4)Glc = target: Fuc(a1-2)Gal(b1-4)Glc
# Method in brief: as §1
# [3] = target: Fuc(a1-2)Gal(b1-4)[Fuc(a1-3)]GlcNAc(b1-3)[Neu5Ac(a2-6)Gal(b1-4)GlcNAc(b1-6)]Gal(b1-4)Glc
# Method in brief: as §1
# [4] = target: Fuc(a1-2)Gal6S(b1-4)Glc6S
# Method in brief: as §1
# [5] = target: Fuc(a1-2)[Gal(a1-3)]Gal(b1-3)GalNAc(b1-3)Gal(a1-4)Gal(b1-4)Glc
# Method in brief: as §1
# [6] = target: Fuc(a1-2)[Gal(a1-4)]Gal(b1-4)GlcNAc
# Method in brief: as §1
# [7] = target: Fuc(a1-2)[GalNAc(a1-3)]Gal(b1-3)GlcNAc
# Method in brief: as §1
# [8] = target: Fuc(a1-2)[GalNAc(a1-3)]Gal(b1-4)GlcNAc
# Method in brief: as §1
# [9] = target: Fuc(a1-2)[GalNAc(a1-3)]Gal(b1-4)GlcNAc(b1-2)Man
# Method in brief: as §1
# [10] = target: Fuc(a1-3)[Gal(b1-4)]GlcNAc(b1-6)GalNAc
# Method in brief: as §1
# [11] = target: Fuc(a1-3)[Gal(b1-4)]GlcNAc6S
# Method in brief: as §1
# [12] = target: Gal(a1-3)Gal(b1-4)GlcNAc(b1-3)GalNAc
# Method in brief: as §1
# [13] = target: Gal(a1-3)Gal(b1-4)[Fuc(a1-3)]GlcNAc(b1-2)Man(a1-3)[Gal(a1-3)Gal(b1-4)[Fuc(a1-3)]GlcNAc(b1-2)Man(a1-6)]Man(b1-4)GlcNAc(b1-4)GlcNAc
# Method in brief: as §1
# Gal(a1-4)Gal(b1-4)Glc = target: Gal(a1-4)Gal(b1-4)Glc
# Method in brief: as §1
# [14] = target: Gal(b1-3)GlcNAc(b1-3)Gal(b1-4)Glc
# Method in brief: as §1
# [15] = target: Gal(b1-3)GlcNAc(b1-3)Gal(b1-4)[Fuc(a1-3)]GlcNAc(b1-6)[Gal(b1-3)GlcNAc(b1-3)]Gal(b1-4)Glc
# Method in brief: as §1
# [16] = target: Gal(b1-3)[Neu5Ac(a2-6)]GlcNAc(b1-4)Gal(b1-4)Glc
# Method in brief: as §1
# [17] = target: Gal(b1-4)GlcNAc(a1-6)Gal(b1-4)GlcNAc
# Method in brief: as §1
# [18] = target: Gal(b1-4)GlcNAc(b1-2)[Gal(b1-4)GlcNAc(b1-4)]Man(a1-3)[Gal(b1-4)GlcNAc(b1-2)Man(a1-6)]Man(b1-4)GlcNAc(b1-4)GlcNAc
# Method in brief: as §1
# [19] = target: Gal(b1-4)GlcNAc(b1-3)Gal(b1-4)GlcNAc(b1-2)Man(a1-3)[Gal(b1-4)GlcNAc(b1-3)Gal(b1-4)GlcNAc(b1-2)Man(a1-6)]Man(b1-4)GlcNAc(b1-4)GlcNAc
# Method in brief: as §1
# [20] = target: Gal(b1-4)GlcNAc(b1-3)Gal(b1-4)GlcNAc(b1-3)Gal(b1-4)GlcNAc(b1-2)Man(a1-3)[Gal(b1-4)GlcNAc(b1-3)Gal(b1-4)GlcNAc(b1-3)Gal(b1-4)GlcNAc(b1-2)Man(a1-6)]Man(b1-4)GlcNAc(b1-4)GlcNAc
# Method in brief: as §1
# [21] = target: Gal(b1-4)GlcNAc(b1-3)Gal(b1-4)GlcNAc(b1-3)Gal(b1-4)GlcNAc(b1-2)[Gal(b1-4)GlcNAc(b1-3)Gal(b1-4)GlcNAc(b1-3)Gal(b1-4)GlcNAc(b1-6)]Man(a1-6)[Gal(b1-4)GlcNAc(b1-3)Gal(b1-4)GlcNAc(b1-3)Gal(b1-4)GlcNAc(b1-2)Man(a1-3)]Man(b1-4)GlcNAc(b1-4)[Fuc(a1-6)]GlcNAc
# Method in brief: as §1
# [22] = target: Gal(b1-4)GlcNAc(b1-3)Gal(b1-4)GlcNAc(b1-3)Gal(b1-4)GlcNAc(b1-3)Gal(b1-4)GlcNAc(b1-2)[Gal(b1-4)GlcNAc(b1-3)Gal(b1-4)GlcNAc(b1-3)Gal(b1-4)GlcNAc(b1-3)Gal(b1-4)GlcNAc(b1-6)]Man(a1-6)[Gal(b1-4)GlcNAc(b1-3)Gal(b1-4)GlcNAc(b1-3)Gal(b1-4)GlcNAc(b1-3)Gal(b1-4)GlcNAc(b1-2)Man(a1-3)]Man(b1-4)GlcNAc(b1-4)[Fuc(a1-6)]GlcNAc
# Method in brief: as §1
# [23] = target: Gal(b1-4)GlcNAc(b1-3)Gal(b1-4)GlcNAc(b1-3)Gal(b1-4)GlcNAc(b1-3)Gal(b1-4)GlcNAc(b1-3)Gal(b1-4)GlcNAc(b1-2)[Gal(b1-4)GlcNAc(b1-3)Gal(b1-4)GlcNAc(b1-3)Gal(b1-4)GlcNAc(b1-3)Gal(b1-4)GlcNAc(b1-3)Gal(b1-4)GlcNAc(b1-6)]Man(a1-6)[Gal(b1-4)GlcNAc(b1-3)Gal(b1-4)GlcNAc(b1-3)Gal(b1-4)GlcNAc(b1-3)Gal(b1-4)GlcNAc(b1-3)Gal(b1-4)GlcNAc(b1-2)Man(a1-3)]Man(b1-4)GlcNAc(b1-4)[Fuc(a1-6)]GlcNAc
# Method in brief: as §1
binder,measurement,setting,value
B1,glycan array binding signal (z-score),Fuc(a1-2)Gal(b1-3)GalNAc,-0.318
same,glycan array binding signal (z-score),Fuc(a1-2)Gal(b1-3)GlcNAc,-0.622
same,glycan array binding signal (z-score),[1],6
same,glycan array binding signal (z-score),[2],-0.573
same,glycan array binding signal (z-score),Fuc(a1-2)Gal(b1-4)Glc,-0.272
same,glycan array binding signal (z-score),[3],-0.085
same,glycan array binding signal (z-score),[4],-0.281
same,glycan array binding signal (z-score),[5],-0.278
same,glycan array binding signal (z-score),[6],0.128
same,glycan array binding signal (z-score),[7],0.497
same,glycan array binding signal (z-score),[8],-0.387
same,glycan array binding signal (z-score),[9],-0.723
same,glycan array binding signal (z-score),[10],0.153
same,glycan array binding signal (z-score),[11],0.115
same,glycan array binding signal (z-score),[12],-0.161
same,glycan array binding signal (z-score),[13],3.75
same,glycan array binding signal (z-score),Gal(a1-4)Gal(b1-4)Glc,-0.307
same,glycan array binding signal (z-score),[14],-0.329
same,glycan array binding signal (z-score),[15],0.293
same,glycan array binding signal (z-score),[16],-0.459
same,glycan array binding signal (z-score),[17],3.94
same,glycan array binding signal (z-score),[18],0.465
same,glycan array binding signal (z-score),[19],5.99
same,glycan array binding signal (z-score),[20],4.45
same,glycan array binding signal (z-score),[21],4.11
same,glycan array binding signal (z-score),[22],4.64
same,glycan array binding signal (z-score),[23],3.94

# — the supplement of paper PMC8728848
